{
  "source": "the OligoGym collection",
  "data": [
    {"target": "COL20A1", "assay": "pooled miR-30 sensor sort-seq; sequence = guide strand", "conditions": "shRNA", "values": [
      {"sequence": "TTGGTGTGAAGGCAACTTGGGG", "sensor-assay potency score (higher = more potent)": -0.796},
      {"sequence": "TCGAACTTTGACACGTGTGAGG", "sensor-assay potency score (higher = more potent)": -1.19},
      {"sequence": "TTGAAGAGCGTGAAGGTCGGGG", "sensor-assay potency score (higher = more potent)": 0.169},
      {"sequence": "TAGACGTCACTGACCCGTCTTG", "sensor-assay potency score (higher = more potent)": -0.759},
      {"sequence": "TATCTGAACTTGGAAATGCTAC", "sensor-assay potency score (higher = more potent)": -0.775},
      {"sequence": "TCTTCCTGAGCTTTTCTCCTGG", "sensor-assay potency score (higher = more potent)": -0.053},
      {"sequence": "TCAATCACAAACTCCCTCCGAG", "sensor-assay potency score (higher = more potent)": 0.439},
      {"sequence": "AGCAGTGTGCACATCGTCCTGG", "sensor-assay potency score (higher = more potent)": -0.7},
      {"sequence": "TAGGTCAGGGACTTCTTCCCGG", "sensor-assay potency score (higher = more potent)": -0.568}
    ]}
  ]
}
